According to PubChem BioAssay (NCATS):
Inconclusive results are not listed. Active and inactive are the calls of the source. The call rests on the fitted dose curve; in most records, active means well fitted curve in the direction sought with a large enough effect; inconclusive means small, poorly fitted or top-dose-only effect, or another doubt; inactive means no such curve, though single readings can be large; an effect the other way counts as inactive or inconclusive.

Tests used:
[1] = Cellular Toxicity (caspase-3) Mesangial (AID 660); settings: mesangial cells, normalized: DMSO 0%, 100 µM tamoxifen 100%; at 91.7 µM (top of the series);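 further: combined caspase 3 and 7 activity read by Caspase-Glo luminescence; cells exposed to compound for 16 h before the caspase read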
Procedure, shortened: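 Human renal glomerular mesangial cells, 1000/well, 5 h at 37 C before 16 h compound treatment. Caspase-Glo 3/7 luminescence after 20 min; normalized to DMSO and 100 uM tamoxifen, AC50 from Hill fit.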

[2] = Cellular Toxicity (caspase-3) SK-N-SH (AID 661);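 further: 0% = DMSO basal and 100% = 10 µM staurosporine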
Procedure, shortened: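 Human SK-N-SH neuroblastoma cells, 1500/well, were exposed to compounds for 16 hours at 37 °C. Caspase-Glo 3/7 luminescence was normalized to DMSO (basal) and 10 uM staurosporine (100%), and AC50 came from a Hill fit.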

[3] = Cellular Toxicity (caspase-3) H-4-II-E (AID 663); settings: H-4-II-E rat hepatoma, scaled: DMSO 0%, 100 µM tamoxifen 100%; at 92.2 µM (top of the series);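 further: cells exposed to compound for 16 hr before readout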
Procedure, shortened: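 Apoptosis induction is scored as increased luminescence from caspase 3/7 substrate cleavage in rat hepatoma H-4-II-E cells exposed to compound for 16 hr. Activity is scaled between DMSO and 100 uM tamoxifen.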

[4] = Cellular Toxicity (caspase-3) Hek293 (AID 664); settings: HEK293 caspase-3 activation, DMSO = 0%, 100 µM tamoxifen = 100%; at 92.2 µM (top of the series);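 further: cells exposed to compound for 16 h at 37 °C before readout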
Procedure, shortened: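 HEK293 cells in complete medium treated 16 h at 37 °C, then Caspase-Glo 3/7 luminescence read after 20 min at room temperature. Normalized to DMSO and 100 uM tamoxifen; AC50 from Hill fit of concentration-response.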

[5] = Cellular Toxicity (caspase-3) N2a (AID 665);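 further: compound exposure lasted 16 h at 37 °C before readout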
Procedure, shortened: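 Mouse N2a neuroblastoma cells, 1500 per well, treated 16 h at 37 °C in complete medium; caspase-3/7 activity by Caspase-Glo luminescence after 1 h. Normalized to DMSO and 10 uM staurosporine; AC50 from Hill fits.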

[6] = Cellular Toxicity (caspase-3) NIH 3T3 (AID 666);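 further: caspase signal read after 16 h compound exposure; 0% = DMSO basal and 100% = 100 µM tamoxifen stimulation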
Procedure, shortened: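 Mouse NIH 3T3 fibroblasts (1000/well) treated 16 h at 37 C; caspase-3/7 activity measured by Caspase-Glo 3/7 luminescence after 20 min. Normalized to DMSO and 100 uM tamoxifen; AC50 from Hill fits.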

[7] = Cellular Toxicity (caspase-3) Renal Proximal Tubule (AID 667); settings: Potency: caspase-3 activation;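 further: cells exposed to compound for 16 hours at 37 °C before detection; 0% = DMSO basal and 100% = 10 µM staurosporine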
Procedure, shortened: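 Freshly isolated primary rat kidney proximal tubule cells, 1000/well, treated 16 hr at 37 °C, then Caspase-Glo 3/7 luminescence after 1 hr. Normalized to DMSO and 10 uM staurosporine; AC50 from Hill fit.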

[8] = target: Cytochrome P450 3A4 (Homo sapiens) (UniProt P08684); assay: qHTS Assay for Inhibitors and Substrates of Cytochrome P450 3A4 (AID 884); further: on the % scale 0 is the no-effect control and ±100 the full control effect; nearly all actives have a fitted effect of over 50% in size
Procedure, shortened: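 20 nM human CYP3A4 with 25 uM Luciferin-PPXE (at KM) in 200 mM KPO4, preincubated 10 min with compound; NADPH regeneration started a 60 min RT reaction. Luciferin detected by luminescence, normalized to 57 uM ketoconazole as full inhibition.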

[9] = Cell Viability - LYMP2-001 (AID 921);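 further: cells exposed to compound for 24 h at 37 °C; 0% = DMSO only and full inhibition = tetraoctylammonium bromide control wells; nearly all actives have a fitted effect of over 70% in size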
Procedure, shortened: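 Human lymphoblastoid LYMP2-001 cells, 2500 per well, in complete medium, treated 24 h at 37 C. Viability from cellular ATP by CellTiter-Glo luminescence; AC50 from Hill-equation fits of qHTS concentration-response.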

Cytochrome P450 3A4 (Homo sapiens), sequence (P08684 whole entry, looked up): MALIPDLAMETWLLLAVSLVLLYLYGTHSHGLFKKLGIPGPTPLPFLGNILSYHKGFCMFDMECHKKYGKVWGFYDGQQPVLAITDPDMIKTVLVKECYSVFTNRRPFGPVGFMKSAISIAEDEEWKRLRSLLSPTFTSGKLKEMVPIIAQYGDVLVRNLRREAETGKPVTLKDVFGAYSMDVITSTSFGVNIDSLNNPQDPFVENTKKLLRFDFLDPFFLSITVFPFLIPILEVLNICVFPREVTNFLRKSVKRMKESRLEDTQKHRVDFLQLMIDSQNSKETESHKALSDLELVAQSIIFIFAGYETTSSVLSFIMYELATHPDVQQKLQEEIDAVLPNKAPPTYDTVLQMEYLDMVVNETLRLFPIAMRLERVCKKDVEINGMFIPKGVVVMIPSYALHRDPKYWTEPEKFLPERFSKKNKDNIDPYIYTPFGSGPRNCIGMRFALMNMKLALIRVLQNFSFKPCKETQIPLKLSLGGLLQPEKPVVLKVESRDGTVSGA

OC(CCl)CCl
inactive: caspase-3 activation [1] 2.07% | outcome [2] | caspase-3 activation [3] 1.01% | caspase-3 activation [4] 2.01% | outcome [5] | outcome [6] | Potency [7] | Potency [8]

Cc1ccc(C)o1
inactive: caspase-3 activation [1] -0.182% | outcome [2] | caspase-3 activation [3] -0.53% | caspase-3 activation [4] 0.32% | outcome [5] | outcome [6] | Potency [7] | Potency [8] | Potency [9]

CC(=O)Nc1ccc(C)cc1
inactive: caspase-3 activation [1] 0.522% | outcome [2] | caspase-3 activation [3] 0.606% | caspase-3 activation [4] 0.349% | outcome [5] | outcome [6] | Potency [7] | Potency [8]

CCCCCCCCCCCCC1CO1 (stereo not given)
inactive: caspase-3 activation [1] -0.00149% | outcome [2] | caspase-3 activation [3] 0.543% | caspase-3 activation [4] 1.51% | outcome [5] | outcome [6] | Potency [7] | Potency [8]

CC(=O)Nc1ccc(N)cc1
inactive: caspase-3 activation [1] 0.253% | outcome [2] | caspase-3 activation [3] -0.322% | caspase-3 activation [4] -0.0268% | outcome [5] | outcome [6] | Potency [7] | Potency [8]

C(=C/c1ccccc1)/c1ccccc1
inactive: caspase-3 activation [1] 0.853% | outcome [2] | caspase-3 activation [3] 0.852% | caspase-3 activation [4] 5.17% | outcome [5] | outcome [6] | Potency [7] | Potency [8]

[O-]/[N+](=N\O)c1ccccc1
inactive: caspase-3 activation [1] -1.07% | outcome [2] | caspase-3 activation [3] -1.1% | caspase-3 activation [4] 2.95% | outcome [5] | outcome [6] | Potency [7]

O=C(O)c1ccc(CO)o1
inactive: caspase-3 activation [1] -0.701% | outcome [2] | caspase-3 activation [3] 0.706% | caspase-3 activation [4] -0.635% | outcome [5] | outcome [6] | Potency [7] | Potency [8]

CC(=O)OCc1ccco1
inactive: caspase-3 activation [1] -0.525% | outcome [2] | caspase-3 activation [3] -0.245% | caspase-3 activation [4] -4.85% | outcome [5] | outcome [6] | Potency [7] | Potency [8] | Potency [9]

NC(=O)c1ccccc1[N+](=O)[O-]
inactive: caspase-3 activation [1] -0.625% | outcome [2] | caspase-3 activation [3] 0.0974% | caspase-3 activation [4] 0.369% | outcome [5] | outcome [6] | Potency [7] | Potency [8]

CCCOCC(C)OCC(C)O (stereo not given)
inactive: caspase-3 activation [1] -0.26% | outcome [2] | caspase-3 activation [3] -0.229% | caspase-3 activation [4] 0.323% | outcome [5] | outcome [6] | Potency [7] | Potency [8]

O=Cc1ccccc1Cl
inactive: caspase-3 activation [1] -0.514% | outcome [2] | caspase-3 activation [3] 2.39% | caspase-3 activation [4] 2.31% | outcome [5] | outcome [6] | Potency [7] | Potency [8]

c1ccc2[nH]cnc2c1
inactive: caspase-3 activation [1] 0.6% | outcome [2] | caspase-3 activation [3] -0.984% | caspase-3 activation [4] -0.791% | outcome [5] | outcome [6] | Potency [7] | Potency [8] | Potency [9]

Nc1cccc2c(=O)[nH][nH]c(=O)c12
inactive: caspase-3 activation [1] -0.301% | outcome [2] | caspase-3 activation [3] 0.0355% | caspase-3 activation [4] -1.17% | outcome [5] | outcome [6] | Potency [7] | Potency [8] | Potency [9]

Cc1cccc(C)c1[N+](=O)[O-]
inactive: caspase-3 activation [1] 0.452% | outcome [2] | caspase-3 activation [3] -0.326% | caspase-3 activation [4] -0.173% | outcome [5] | outcome [6] | Potency [7]

C=CCCCC
inactive: caspase-3 activation [1] -0.265% | outcome [2] | caspase-3 activation [3] 0.498% | caspase-3 activation [4] 1.21% | outcome [5] | outcome [6] | Potency [7] | Potency [8] | Potency [9]

Nc1cc(S(=O)(=O)O)ccc1O
inactive: caspase-3 activation [1] 0.554% | outcome [2] | caspase-3 activation [3] -0.224% | caspase-3 activation [4] -0.175% | outcome [5] | outcome [6] | Potency [7] | Potency [8] | Potency [9]

CC=O
inactive: caspase-3 activation [1] 1.5% | outcome [2] | caspase-3 activation [3] 1.97% | caspase-3 activation [4] 2.27% | outcome [5] | outcome [6] | Potency [7] | Potency [8]

CCOCCO
inactive: caspase-3 activation [1] -0.559% | outcome [2] | caspase-3 activation [3] -0.494% | caspase-3 activation [4] -0.913% | outcome [5] | outcome [6] | Potency [7]

COC(=O)c1ccccc1
inactive: caspase-3 activation [1] 0.596% | outcome [2] | caspase-3 activation [3] 3.83% | caspase-3 activation [4] -1.66% | outcome [5] | outcome [6] | Potency [7] | Potency [8] | Potency [9]

ClC/C=C/CCl
inactive: caspase-3 activation [1] 0.143% | outcome [2] | caspase-3 activation [3] 3.85% | caspase-3 activation [4] 1.61% | outcome [5] | outcome [6] | Potency [7] | Potency [8]

O=C1OC(=O)c2cc([N+](=O)[O-])ccc21
inactive: caspase-3 activation [1] -0.00553% | outcome [2] | caspase-3 activation [3] -0.24% | caspase-3 activation [4] -0.39% | outcome [5] | outcome [6] | Potency [7] | Potency [8] | Potency [9]

COC(=O)CS
inactive: caspase-3 activation [1] -1.25% | outcome [2] | caspase-3 activation [3] 0.405% | caspase-3 activation [4] -1.02% | outcome [5] | outcome [6] | Potency [7] | Potency [8] | Potency [9]
